{
  "source": "the supplement of paper PMC8728848",
  "binders": {"B1": {"name": "PpFlo2 (Pichia pastoris) (protein)", "chain": "MGSSHHHHHHSSGLVPRGSHMDDSGNGDNSDTAYGCDITTNAVDGFDATIYQYNANDLRLIRDPTFMSTGYLGRNVLNKISGVTVPGFNIWNPSSRTATVYGVKNVNYYNMVLELKGYFKADVSGDYKLTLSHIDDSSMLFFGKETAFKCCDAGSIPLNEAPTDYSLFTIKPSNQVNSEVISATQYLEAGKYYPVRIVFVNALERARFDFKLTIPSGAVLDDFQNYIYQFGDLDENSCHE"}},
  "test_in_all_cases": "glycan array binding signal (z-score within array); higher = stronger binding",
  "conditions_in_all_cases": "glycan notation: IUPAC condensed, linker removed",
  "key": {"[1]": {"target": "Fuc(a1-2)Gal6S(b1-3)GlcNAc", "in_short": "(§1)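 Arrays were curated from the Consortium for Functional Glycomics database, 3228 in total, and kept only where the protein sequence was available. Binding is expressed as a within-array Z-score. This score was averaged across arrays of the same protein sequence at different concentrations or buffers and across linkers, and negative values can be read as non-binding.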"}, "[2]": {"target": "Fuc(a1-2)[Gal(a1-3)]Gal(b1-3)GlcNAc(b1-2)Man(a1-3)[Fuc(a1-2)[Gal(a1-3)]Gal(b1-3)GlcNAc(b1-2)Man(a1-6)]Man(b1-4)GlcNAc(b1-4)[Fuc(a1-6)]GlcNAc", "in_short": "as §1"}, "[3]": {"target": "Fuc(a1-2)[Gal(a1-3)]Gal(b1-3)GlcNAc(b1-3)GalNAc", "in_short": "as §1"}, "[4]": {"target": "Fuc(a1-2)[Gal(a1-3)]Gal(b1-4)GlcNAc(b1-2)Man(a1-3)[Fuc(a1-2)[Gal(a1-3)]Gal(b1-4)GlcNAc(b1-2)Man(a1-6)]Man(b1-4)GlcNAc(b1-4)GlcNAc", "in_short": "as §1"}, "[5]": {"target": "Fuc(a1-2)[Gal(a1-3)]Gal(b1-4)GlcNAc(b1-2)Man(a1-3)[Fuc(a1-2)[Gal(a1-3)]Gal(b1-4)GlcNAc(b1-2)Man(a1-6)]Man(b1-4)GlcNAc(b1-4)[Fuc(a1-6)]GlcNAc", "in_short": "as §1"}, "[6]": {"target": "Fuc(a1-2)[Gal(a1-3)]Gal(b1-4)[Fuc(a1-3)]GlcNAc(b1-3)GalNAc", "in_short": "as §1"}, "[7]": {"target": "Fuc(a1-2)[GalNAc(a1-3)]Gal(b1-3)GlcNAc(b1-2)Man(a1-3)[Fuc(a1-2)[GalNAc(a1-3)]Gal(b1-3)GlcNAc(b1-2)Man(a1-6)]Man(b1-4)GlcNAc(b1-4)GlcNAc", "in_short": "as §1"}, "Fuc(a1-3)GlcNAc": {"target": "Fuc(a1-3)GlcNAc", "in_short": "as §1"}, "[8]": {"target": "Fuc(a1-3)[Gal3S(b1-4)]GlcNAc", "in_short": "as §1"}, "[9]": {"target": "Gal(a1-3)Gal(b1-3)GlcNAc(b1-6)GalNAc", "in_short": "as §1"}, "[10]": {"target": "Gal(a1-4)Gal(b1-4)GlcNAc(b1-2)Man(a1-3)[Gal(a1-4)Gal(b1-4)GlcNAc(b1-2)Man(a1-6)]Man(b1-4)GlcNAc(b1-4)GlcNAc", "in_short": "as §1"}, "Gal(b1-3)GalNAc(b1-3)Gal": {"target": "Gal(b1-3)GalNAc(b1-3)Gal", "in_short": "as §1"}, "[11]": {"target": "Gal(b1-3)GlcNAc(b1-3)Gal(b1-4)GlcNAc(b1-2)Man(a1-3)[Gal(b1-3)GlcNAc(b1-3)Gal(b1-4)GlcNAc(b1-2)Man(a1-6)]Man(b1-4)GlcNAc(b1-4)GlcNAc", "in_short": "as §1"}, "[12]": {"target": "Gal(b1-4)GlcNAc(a1-6)Gal(b1-4)GlcNAc", "in_short": "as §1"}, "[13]": {"target": "Gal(b1-4)GlcNAc(b1-2)Man(a1-3)[Gal(b1-4)GlcNAc(b1-2)][GlcNAc(b1-4)]Man(b1-4)GlcNAc(b1-4)GlcNAc", "in_short": "as §1"}, "[14]": {"target": "Gal(b1-4)GlcNAc(b1-2)Man(a1-3)[Man(a1-6)]Man(b1-4)GlcNAc(b1-4)GlcNAc", "in_short": "as §1"}, "[15]": {"target": "Gal(b1-4)GlcNAc(b1-2)[Gal(b1-4)GlcNAc(b1-6)]Man(a1-6)[GlcNAc(b1-4)][Gal(b1-4)GlcNAc(b1-2)Man(a1-3)]Man(b1-4)GlcNAc(b1-4)GlcNAc", "in_short": "as §1"}, "[16]": {"target": "Gal(b1-4)GlcNAc(b1-3)Gal(b1-4)GlcNAc(b1-2)Man(a1-3)[Gal(b1-4)GlcNAc(b1-3)Gal(b1-4)GlcNAc(b1-2)Man(a1-6)]Man(b1-4)GlcNAc(b1-4)[Fuc(a1-6)]GlcNAc", "in_short": "as §1"}, "[17]": {"target": "Gal(b1-4)GlcNAc(b1-3)Gal(b1-4)GlcNAc(b1-3)Gal(b1-4)GlcNAc(b1-2)[Gal(b1-4)GlcNAc(b1-3)Gal(b1-4)GlcNAc(b1-3)Gal(b1-4)GlcNAc(b1-6)]Man(a1-6)[Gal(b1-4)GlcNAc(b1-3)Gal(b1-4)GlcNAc(b1-3)Gal(b1-4)GlcNAc(b1-2)Man(a1-3)]Man(b1-4)GlcNAc(b1-4)[Fuc(a1-6)]GlcNAc", "in_short": "as §1"}, "[18]": {"target": "Gal(b1-4)GlcNAc(b1-3)Gal(b1-4)GlcNAc(b1-3)Gal(b1-4)GlcNAc(b1-3)Gal(b1-4)GlcNAc(b1-2)Man(a1-3)[Gal(b1-4)GlcNAc(b1-3)Gal(b1-4)GlcNAc(b1-3)Gal(b1-4)GlcNAc(b1-3)Gal(b1-4)GlcNAc(b1-2)Man(a1-6)]Man(b1-4)GlcNAc(b1-4)[Fuc(a1-6)]GlcNAc", "in_short": "as §1"}, "[19]": {"target": "Gal3S(b1-3)[Fuc(a1-4)]GlcNAc", "in_short": "as §1"}, "Gal6S(b1-3)GlcNAc6S": {"target": "Gal6S(b1-3)GlcNAc6S", "in_short": "as §1"}, "[20]": {"target": "GlcNAc(b1-2)Man(a1-3)[GlcNAc(b1-2)Man(a1-6)]Man(b1-4)GlcNAc(b1-4)GlcNAc", "in_short": "as §1"}, "[21]": {"target": "GlcNAc(b1-2)[GlcNAc(b1-4)]Man(a1-3)[GlcNAc(b1-4)][GlcNAc(b1-2)[GlcNAc(b1-6)]Man(a1-6)]Man(b1-4)GlcNAc(b1-4)GlcNAc", "in_short": "as §1"}, "GlcNAc(b1-3)Gal": {"target": "GlcNAc(b1-3)Gal", "in_short": "as §1"}, "[22]": {"target": "GlcNAc(b1-3)Gal(b1-4)GlcNAc(b1-2)Man(a1-3)[GlcNAc(b1-3)Gal(b1-4)GlcNAc(b1-2)Man(a1-6)]Man(b1-4)GlcNAc(b1-4)GlcNAc", "in_short": "as §1"}, "[23]": {"target": "GlcNAc(b1-3)Gal(b1-4)GlcNAc(b1-2)Man(a1-3)[GlcNAc(b1-3)Gal(b1-4)GlcNAc(b1-2)Man(a1-6)]Man(b1-4)GlcNAc(b1-4)[Fuc(a1-6)]GlcNAc", "in_short": "as §1"}, "[24]": {"target": "GlcNAc(b1-3)Gal(b1-4)GlcNAc(b1-3)Gal(b1-4)GlcNAc(b1-2)Man(a1-3)[GlcNAc(b1-3)Gal(b1-4)GlcNAc(b1-3)Gal(b1-4)GlcNAc(b1-2)Man(a1-6)]Man(b1-4)GlcNAc(b1-4)GlcNAc", "in_short": "as §1"}},
  "note": "Shown is part of a subset that was picked to be rich in the strongest signals.",
  "data": [
    {"binder": "B1", "values": [
      {"measurement": "glycan array binding signal (z-score)", "setting": "[1]", "value": -0.272},
      {"measurement": "glycan array binding signal (z-score)", "setting": "[2]", "value": -0.293},
      {"measurement": "glycan array binding signal (z-score)", "setting": "[3]", "value": -0.288},
      {"measurement": "glycan array binding signal (z-score)", "setting": "[4]", "value": -0.209},
      {"measurement": "glycan array binding signal (z-score)", "setting": "[5]", "value": -0.288},
      {"measurement": "glycan array binding signal (z-score)", "setting": "[6]", "value": -0.297},
      {"measurement": "glycan array binding signal (z-score)", "setting": "[7]", "value": -0.287},
      {"measurement": "glycan array binding signal (z-score)", "setting": "Fuc(a1-3)GlcNAc", "value": -0.292},
      {"measurement": "glycan array binding signal (z-score)", "setting": "[8]", "value": -0.313},
      {"measurement": "glycan array binding signal (z-score)", "setting": "[9]", "value": -0.271},
      {"measurement": "glycan array binding signal (z-score)", "setting": "[10]", "value": -0.23},
      {"measurement": "glycan array binding signal (z-score)", "setting": "Gal(b1-3)GalNAc(b1-3)Gal", "value": -0.272},
      {"measurement": "glycan array binding signal (z-score)", "setting": "[11]", "value": -0.174},
      {"measurement": "glycan array binding signal (z-score)", "setting": "[12]", "value": -0.273},
      {"measurement": "glycan array binding signal (z-score)", "setting": "[13]", "value": -0.344},
      {"measurement": "glycan array binding signal (z-score)", "setting": "[14]", "value": -0.273},
      {"measurement": "glycan array binding signal (z-score)", "setting": "[15]", "value": -0.297},
      {"measurement": "glycan array binding signal (z-score)", "setting": "[16]", "value": -0.25},
      {"measurement": "glycan array binding signal (z-score)", "setting": "[17]", "value": -0.261},
      {"measurement": "glycan array binding signal (z-score)", "setting": "[18]", "value": -0.243},
      {"measurement": "glycan array binding signal (z-score)", "setting": "[19]", "value": -0.286},
      {"measurement": "glycan array binding signal (z-score)", "setting": "Gal6S(b1-3)GlcNAc6S", "value": -0.286},
      {"measurement": "glycan array binding signal (z-score)", "setting": "[20]", "value": 3.88},
      {"measurement": "glycan array binding signal (z-score)", "setting": "[21]", "value": 0.675},
      {"measurement": "glycan array binding signal (z-score)", "setting": "GlcNAc(b1-3)Gal", "value": 1.09},
      {"measurement": "glycan array binding signal (z-score)", "setting": "[22]", "value": 4.64},
      {"measurement": "glycan array binding signal (z-score)", "setting": "[23]", "value": 4.49},
      {"measurement": "glycan array binding signal (z-score)", "setting": "[24]", "value": 3.9}
    ]}
  ]
}
